In PubChem BioAssay (NCI):
About 83,000 compounds went through this panel and 20% of them were active in at least one assay; those are over-represented in the sample as a whole.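 Activity criterion: percent growth below 10, measured after cells in 96-well plates were exposed to a single compound concentration for 48 hours.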 A number with no mark means an inactive call. The source made the active and inactive calls.

Key:
Assay in all cases: NCI-60 one-dose screen, 48 h (100 = growth as untreated, 0 = no growth, -100 = all killed)
Conditions in all cases: 10 µM unless noted
DU-145 prostate = tested on: DU-145 prostate
K-562 leukemia = tested on: K-562 leukemia
MALME-3M melanoma = tested on: MALME-3M melanoma
MDA-MB-231 breast = tested on: MDA-MB-231 breast
RXF 393 renal = tested on: RXF 393 renal
SF-268 CNS = tested on: SF-268 CNS
SF-295 CNS = tested on: SF-295 CNS
SF-539 CNS = tested on: SF-539 CNS
UACC-257 melanoma = tested on: UACC-257 melanoma
M14 melanoma = tested on: M14 melanoma
HCT-15 colon = tested on: HCT-15 colon
HT29 colon = tested on: HT29 colon
SNB-75 CNS = tested on: SNB-75 CNS
SNB-19 CNS = tested on: SNB-19 CNS
U251 CNS = tested on: U251 CNS
PC-3 prostate = tested on: PC-3 prostate
SK-MEL-5 melanoma = tested on: SK-MEL-5 melanoma
UACC-62 melanoma = tested on: UACC-62 melanoma
LOX IMVI melanoma = tested on: LOX IMVI melanoma
SK-MEL-28 melanoma = tested on: SK-MEL-28 melanoma

Compound	growth (DU-145 prostate)	growth (K-562 leukemia)	growth (MALME-3M melanoma)	growth (MDA-MB-231 breast)	growth (RXF 393 renal)	growth (SF-268 CNS)	growth (SF-295 CNS)	growth (SF-539 CNS)	growth (UACC-257 melanoma)	growth (M14 melanoma)	growth (HCT-15 colon)	growth (HT29 colon)	growth (SNB-75 CNS)	growth (SNB-19 CNS)	growth (U251 CNS)	growth (PC-3 prostate)	growth (SK-MEL-5 melanoma)	growth (UACC-62 melanoma)	growth (LOX IMVI melanoma)	growth (SK-MEL-28 melanoma)
Cc1ccc(CCC(=O)Nc2ncc(Cc3cc(Cl)ccc3Cl)s2)o1	13.8%	9.78% (active)	41.5%	12.4%	-8.55% (active)	57.6%	7.41% (active)	-16.4% (active)	66.9%	6.18% (active)	12.5%	4.92% (active)	-1.75% (active)	21.7%	18%	23.6%	7.9% (active)	21.2%	13.3%	55.7%
COc1ccc(-c2nc3c(c(=O)n2C(C)=O)C(c2ccc(Cl)cc2)c2sc4c(Cl)cccc4c2O3)cc1 (stereo not given)	-5.67% (active)	2.48% (active)	39.8%	-41.2% (active)	-27.4% (active)	-9.95% (active)	1.12% (active)	-51.8% (active)	12.2%	-36.3% (active)	-29.1% (active)	-49.4% (active)	-12.7% (active)	12.7%	-34.3% (active)	1.24% (active)	-23.3% (active)	5.57% (active)	-49.6% (active)	23.4%
Cn1c(-c2c(N)n(Cc3ccc(C(F)(F)F)cc3)c3nc(C#N)c(C#N)nc23)nc2ccccc21	-4.79% (active)	-30.7% (active)	-23.9% (active)	-13.2% (active)	4.46% (active)	43.3%	-27.5% (active)	8.23% (active)	6.78% (active)	16.2%	12.5%	9.72% (active)	15.1%	21.3%	5.09% (active)	-26.6% (active)	-10.4% (active)	18.6%	2.4% (active)	28.8%
O=C(N=c1oc2ccccc2cc1-c1cc2ccccc2[nH]1)c1ccc(Cl)cc1	51.3%	26.5%	94.1%	51.2%	59.9%	35.5%	60.3%	52.8%	98.7%	79.7%	25.7%	65.7%	53.6%	32.6%	28.9%	27.2%	96.1%	63.1%	60.5%	95.3%
COc1ccc2oc3c(C)c4c(c(C)c3c2c1)C(=O)N(Cc1ccccc1)C4=O	97.1%	92.3%	92.5%	90.3%	99%	87.8%	101%	89.7%	105%	92.9%	101%	96.1%	85.9%	95.1%	83.5%	85.5%	99.6%	92.5%	94%	103%
CC/C=C\C[C@H](O)C/C=C1/C(=O)C=C[C@@H]1C/C=C\CCCC(=O)OC	20.2%	2.74% (active)	9.07% (active)	11.9%	-19.6% (active)	15.1%	-1.98% (active)	7.57% (active)	-17.5% (active)	-1.46% (active)	-20.3% (active)	-54.7% (active)	57.8%	35.2%	-72.8% (active)	-11.3% (active)	-84.7% (active)	-40.3% (active)	-76.9% (active)	-34.3% (active)
Cc1nn(-c2ccccc2)c(Oc2ccc(Cl)cc2)c1/C=N\N=c1/sc2ccccc2n1C	108%	81%	98.2%	79%	94.2%	79.6%	101%	107%	91.9%	87.4%	77.4%	84.8%	74.4%	99.1%	86.9%	62.3%	93.3%	70.8%	93.3%	110%
O=C(O)C1CCC(=O)N1C(=O)OCc1ccccc1 (stereo not given)	117%	92.4%	96.2%	112%	96.6%	111%	106%	96.9%	95.4%	102%	97.3%	101%	80.9%	97.8%	102%	100%	105%	87%	98%	140%
CCc1c2c(nc3ccc(OC(=O)OCc4ccc(B5OC(C)(C)C(C)(C)O5)cc4)cc13)-c1cc3c(c(=O)n1C2)COC(=O)[C@]3(O)CC	4.84% (active)	13.1%	-43.9% (active)	17.4%	-64.7% (active)	-7.41% (active)	0.0181% (active)	-62.9% (active)	-60% (active)	4.15% (active)	9.28% (active)	24.8%	-21.5% (active)	1.62% (active)	-57.2% (active)	14.9%	-84.2% (active)	-80.8% (active)	-67.8% (active)	-0.304% (active)
Nc1ccc2c(c1)c(N)nn2C(=O)Nc1ccc(Cc2ccccc2)cc1	79.3%	-5.66% (active)	75.3%	60.6%	99.8%	83.9%	48%	73.6%	79.1%	46.8%	44.5%	76.8%	126%	105%	59.9%	60.2%	71.7%	7.09% (active)	40.3%	115%
COCCc1ccc(OCC(O)CNC(C)C)cc1 (stereo not given)	109%	101%	97.5%	101%	128%	104%	101%	106%	96.3%	92.4%	102%	98.9%	90.4%	105%	98.2%	96.6%	108%	113%	96.6%	98.9%
Clc1ccc(-c2c3ccc(=[N+]4CCCCC4)cc-3oc3cc(N4CCCCC4)ccc23)cc1	-91.7% (active)	-34.1% (active)	-76.4% (active)	-81.7% (active)	-91.2% (active)	-89.6% (active)	-72.6% (active)	-93.4% (active)	-78.5% (active)	-92.7% (active)	-77.1% (active)	-82.3% (active)	-70.1% (active)	-90% (active)	-79.6% (active)	-71.2% (active)	-95.4% (active)	-87.1% (active)	-70.2% (active)	-91.4% (active)
Cn1c(-c2c(N)n(Cc3cccnc3)c3nc(C#N)c(C#N)nc23)nc2ccccc21	95.7%	51.1%	53.5%	89.2%	65.9%	98.8%	110%	64.7%	102%	91.1%	94.5%	92.1%	96.6%	103%	94.3%	66%	89.2%	89.8%	97.4%	113%
Cc1c(C(=O)N[C@@H](Cc2ccccc2)C(=O)C(=O)NCCc2ccccc2)[nH]c2ccccc2c1=O	101%	91.7%	103%	97.7%	112%	98.6%	103%	102%	101%	110%	102%	105%	88.7%	98%	99.6%	93.8%	97.8%	92.1%	97.8%	105%
